Data: PMC4552634, “A New Set of Chemical Starting Points with Plasmodium falciparum Transmission-Blocking Potential for Antimalarial Drug Discovery” (PLoS ONE, 2015)
Like-named read-outs stand apart in the source and are kept apart here. Hit rate of the full screen: of about 13,000 compounds, about 3,200 (25%) showed an effect of 50% or more. Some of the results follow.

System: P. falciparum stage V gametocytes
Set-up: BacTiter-Glo ATP luminescence viability of purified stage V gametocytes in 384-well plates, per cent inhibition versus DMSO
Conditions: 48 h, 5 µM, inhibitor

Row | Compound | % Inhibition | % Inhibition (% Inhibition)
1 | CCCN(CCC)CCCN(CCCN(CCC)CCC)c1cc(C)nc(Nc2ccc3cc(Br)ccc3c2)n1 [TCMDC-138006] | 102.3% | 
2 | COc1ccc(-n2ccnc2SCC(=O)Nc2cccc(C(F)(F)F)c2)c(OC)c1 [TCMDC-123545] | -5.921% | 
3 | O=S(=O)(NCCN1CCCC1)c1cccc(-c2ccc(CNCc3ccc(F)cc3)cc2)c1 [TCMDC-132289] | 105.2% | 
4 | Cc1nnc2c(NC(=O)NC3CCCC3)cc3ccc(-c4cccc(CN(C)C)c4)cc3n12 [TCMDC-136731] | 62.95% | 
5 | COc1c(C2=CCN(CCCCNC(=O)c3ccc(-c4ccc(C#N)cc4)cc3)CC2)c(C)cc2c1C(C)(C)CCC2(C)C [TCMDC-135480] | 3.716% | 
6 | CC(C)NCc1ccc(-c2cccc(NC(=O)c3ccc(F)cc3)c2)cc1 [TCMDC-132635] | 20.54% | 
7 | CCOc1cc(C(=O)NC2CC(C)(C)N(C)C(C)(C)C2)ccc1-c1nc2cc(Cl)c(Cl)cc2[nH]1 [TCMDC-140058] | 24.71% | 
8 | CN1CCC(N(Cc2ccc(-c3ccc(Cl)cc3)cc2)C(=O)Cn2c(CCc3cccc(F)c3F)cc(=O)c3ccccc32)CC1 [TCMDC-141357] | 111.3% | 
9 | CC(=O)Nc1ccc(CN2CCC(NC(=O)c3ccc(-c4cccc(Cl)c4)s3)CC2)cc1 [TCMDC-134334] | 14.56% | 
10 | NC(=O)Nc1ccc2c(Nc3ccc(OCc4ccccc4)cc3)ncnc2c1 [TCMDC-131937] | 13.28% | 
11 | COc1cc(Nc2ccnc3ccc(C(F)(F)F)cc23)cc(OC)c1OC [TCMDC-138471] | 8.096% | 
12 | CN(CCCCCNC(=O)/C=C/c1ccc(Cl)c(Cl)c1)CCc1c[nH]c2ccccc12 [TCMDC-139327] | -26.77% | 
13 | CCC[C@@H]([C@@H](CC1CCCCC1)C(=O)N[C@H](C(=O)Nc1nccc(N)n1)C(C)(C)C)N(O)C=O [TCMDC-138127] | 6.724% | 
14 | COc1cc(F)c2ncc(Cl)c(C(O)CN3CCC(NC(=O)c4ccc5c(c4)NC(=O)CS5)CC3)c2c1 (stereo not drawn) [TCMDC-135908] | -70.28% | 
15 | NC1=NC(c2ccccc2)(c2cccc(O)c2)C(=O)N1CCCc1ccccc1 (stereo not shown) [TCMDC-132352] |  | -21.91%
16 | C=C[C@H]1CN2CC[C@H]1C[C@H]2[C@H](O)c1ccnc2ccc(OC)cc12 [TCMDC-123939] |  | 23.69%
17 | CCc1cc2c3c(N)nc(N)nc3ccc2n1C(C)CC (stereo not drawn) [TCMDC-137308] | 10.89% | 
18 | COc1ccc(NC(=O)Nc2ccc(-c3ccccc3)cc2)cc1Cn1nc(Cl)c(N2CCCNCC2)cc1=O [TCMDC-141724] | 21.4% | 
19 | c1ccc2c(c1)CN(CC1CC1)CC1(CCN(Cc3c[nH]c4cnccc34)CC1)O2 [TCMDC-133375] | -19.67% | 
20 | Oc1ccc(-c2cncc(NCc3ccc(F)c(F)c3)c2)cc1 [TCMDC-136668] | 23.22% | 
21 | Cc1cccc2nc(-c3ccc(-c4cccc(CNCc5cccc(N)c5)c4)s3)[nH]c12.O=C(O)C(F)(F)F [TCMDC-132936] | -17.71% | 
22 | c1cc(CNCCc2ccncc2)cc(-c2csc(-c3nc4ccccc4[nH]3)c2)c1 [TCMDC-132841] | -33.89% | 

Row | Compound | % Inhibition | % Inhibition (% Inhibition)
23 | CN1CCN(c2cccc(-c3nnc(-c4ccc(OCC(=O)NCc5cccc(C(F)(F)F)c5)c([N+](=O)[O-])c4)o3)c2)CC1 [TCMDC-134941] | -68.92% | 
24 | OCCN1CCN(Cc2ccc(-c3cccc(-c4nc5ccc(C(F)(F)F)cc5[nH]4)c3)cc2)CC1 [TCMDC-133024] | 24.38% | 
25 | OC(CNc1ccnc(Nc2cccc(Cl)c2)n1)c1ccccc1C(F)(F)F (stereo not drawn) [TCMDC-136578] | -37.8% | 
26 | Cc1nc(N)nc(N)c1OCc1ccc(Cl)c(Cl)c1 [TCMDC-131718] | -2.553% | 
27 | COc1ccccc1Cc1nc2ccccc2nc1SCC(=O)Nc1cccc(C(F)(F)F)c1 [TCMDC-123879] | 0.3581% | 
28 | Cc1c(Cn2ncc(N3CCC(N)CC3)c(Cl)c2=O)cccc1NC(=O)Nc1ccc(-c2ccccc2)cc1 [TCMDC-141931] | 109.1% | 
29 | NC(N)=Nc1nc(-c2cccc(NC(=O)NCc3cccc4ccccc34)c2)cs1 [TCMDC-139552] | 11.54% | 
30 | CN1CCC(N(C)C(=O)C=Cc2cn(-c3ccccc3)nc2-c2cc3ccccc3o2)CC1 [TCMDC-124569] | 79.49% | 
31 | CN(c1ccc(NC(=O)c2ccc(F)cc2)cc1)C1CCN(Cc2cccc(F)c2)C1 (stereo not shown) [TCMDC-135003] | -17.16% | 
32 | Cn1nc(C(=O)N2CCC(c3[nH]ncc3Cc3ccccc3)CC2)c2ccccc2c1=O [TCMDC-124642] | 16.79% | 
33 | CCOc1cc(CNCCCCCCNCc2cc(OCC)c(OCC)c3ccccc23)c2ccccc2c1OCC [TCMDC-137939] | 106% | 
34 | CN(C)S(=O)(=O)c1ccc(N2CCN(CCC3(c4cccc(F)c4)CCN(C(=O)C(C)(C)C)CC3)CC2)c2nonc12 [TCMDC-135887] | 8.489% | 
35 | COc1ccc2nccc([C@@H](O)CN3CCC(NS(=O)(=O)c4cc5c(cc4Cl)SCC(=O)N5)CC3)c2c1 [TCMDC-141159] | 4.839% | 
36 | Cc1cnc(NCCc2ccc(F)cc2)nc1N[C@@H](CC(C)C)C(=O)Nc1ccccc1 [TCMDC-134851] | -15.21% | 
37 | Cc1c(CNCCCNc2nc3cscc3[nH]2)sc(C(F)F)c1Br [TCMDC-141336] | 21.93% | 
38 | Cn1nc(-c2ccc(NC(=O)Nc3ccc4ccccc4c3)c(F)c2)c2cnc(NCCN3CCOCC3)nc21 [TCMDC-141561] | 17% | 
39 | COc1ccc(-c2ccc(NC(=O)c3cccc(C#N)c3)cc2)cc1CN1CCNCC1 [TCMDC-132530] | -2.653% | 
40 | CN(C)CCn1c(=N)n(CC(O)c2ccc(Cl)c(Cl)c2)c2ccccc21 (stereo not drawn) [TCMDC-125810] | 59.92% | 
41 | CCN(CC)CCCSc1ccc(-c2ccc(SCCCN(CC)CC)cc2)cc1 [TCMDC-131824] | 99.62% | 
42 | O=C(C=Cc1cn(-c2ccccc2)nc1-c1cccs1)N1CCN(c2ccncc2)CC1 [TCMDC-125063] | 51.82% | 
43 | CCCc1cc(C(C)=O)ccc1OCCCON1C(N)=NC(N)=NC1(C)C [TCMDC-131336] | -2.455% | 
